According to PubChem BioAssay (NCI):
About 79,000 compounds went through this panel and 15% of them were active in at least one assay; those are over-represented in the sample as a whole. Values without a mark were called inactive. No stated cut-off is given here; in the data, active means growth inhibition above about 70%; inactive means the rest.

Experiment: NCI Yeast Anticancer Drug Screen. Data for the rad50 strain (AID 155);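 further: 0% = growth of vehicle-only cultures of the same strain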
Conditions: S. cerevisiae rad50 strain growth inhibition; at 50.0 µM; hits give high values
Procedure, shortened: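 Genetically altered yeast (DNA repair pathway); compound treatment; growth inhibition vs vehicle ctrl.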

**Q.** Which growth inhibition does the source give for `NC(=O)c1ccccn1` here?
**A.** 20.7%

**Q.** With `COc1cc(C=Nc2ccc(C(C)C)cc2)cc(OC)c1OC` as the molecule, how does the growth inhibition read?
**A.** 9.25%

**Q.** For `CC(=O)OCC(=O)COC(C)=O`, which growth inhibition is on record?
**A.** -4.95%

**Q.** For `CCCCNc1ccc([N+](=O)[O-])cc1[N+](=O)[O-]`, which growth inhibition is on record?
**A.** 16.2%

**Q.** For `Nc1ncc(C(=O)O)c(N)n1`, which growth inhibition is on record?
**A.** 15.8%

**Q.** Which growth inhibition does the source give for `COC1=CC(=O)C=C(OC)C1=O` here?
**A.** -2.55%

**Q.** With `C/C=C/[C@@]1(OC(=O)c2ccccc2)C[C@@H]2CCCC[C@@H]21` as the molecule, how does the growth inhibition read?
**A.** 35.4%

**Q.** With `CN(C)CCN(C(=Nc1ccccc1)N1CCCC1)c1ccccc1` as the molecule, how does the growth inhibition read?
**A.** -18.7%

**Q.** Which growth inhibition does the source give for `CCOC(=O)C(C(=O)OCC)=C1c2ccccc2Oc2ccccc21` here?
**A.** 39.1%

**Q.** With `C=C(C)COCc1ccc(C(C)(C)CC(C)(C)C)cc1` as the molecule, how does the growth inhibition read?
**A.** -14.6%

**Q.** For `O=[N+]([O-])c1ccc(N=NC(=S)NNc2ccccc2)cc1`, which growth inhibition is on record?
**A.** 38.9%

**Q.** With `[O-]/[N+](=C\c1ccc(Cl)cc1)c1ccccc1` as the molecule, how does the growth inhibition read?
**A.** -11.2%

**Q.** Which growth inhibition does the source give for `Cc1ccc(/S(Cc2ccccc2)=N\S(=O)(=O)c2ccc(C)cc2)cc1` (stereo not drawn) here?
**A.** -40.2%

**Q.** Which growth inhibition does the source give for `Cc1nc(N)c2c(ncn2C2OC(CO)C(O)C2O)n1` (stereo not drawn) here?
**A.** 9.35%

**Q.** For `O=C1c2c(-c3ccccc3)ccc(-c3ccccc3)c2C(=O)c2c(-c3ccccc3)ccc(-c3ccccc3)c21`, which growth inhibition is on record?
**A.** -4.4%

**Q.** With `COc1ccc(N2C(=O)C3c4[nH]c5ccc(OC)cc5c4C4CCC(C(C)(C)C)CC4C3C2=O)cc1` (stereo not drawn) as the molecule, how does the growth inhibition read?
**A.** 22.1%

**Q.** With `COCCC(N)C(=O)O` (stereo not drawn) as the molecule, how does the growth inhibition read?
**A.** 6%

**Q.** For `Cc1sc2c(c1C)C(=O)c1cccn1-2`, which growth inhibition is on record?
**A.** 4.95%
